Assay [1] can be described thus: NCI Yeast Anticancer Drug Screen. Data for the rad50 strain (AID 155).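 Also: 0% = growth of vehicle-only cultures of the same strain.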 As to conditions: S. cerevisiae rad50 strain growth inhibition, stronger effect = higher value. In outline:
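Yeast carrying a defined DNA repair defect were exposed to test compounds, and growth was compared with vehicle-treated controls to give percent inhibition.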

The nature of assay [2]: NCI Yeast Anticancer Drug Screen. Data for the mec2-1 strain (AID 157). As to conditions: S. cerevisiae mec2-1 strain, stronger effect = higher value. In outline:
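Growth inhibition is read against vehicle-treated controls after compound exposure of the mec2-1 yeast strain, which is defective in DNA damage repair or cell cycle control.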

Assay [3] in a line: NCI Yeast Anticancer Drug Screen. Data for the sgs1 mgt1 strain (AID 161).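 Also: 0% = growth of cultures given vehicle only.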 As to conditions: S. cerevisiae sgs1 mgt1 strain, stronger effect = higher value. In outline:
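Growth of a repair-deficient yeast mutant was monitored after compound treatment and expressed as inhibition relative to vehicle-treated cultures.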

Assay [4] can be described thus: NCI Yeast Anticancer Drug Screen. Data for the cln2 rad14 strain (AID 165).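 Also: 0% = growth equal to vehicle treated cultures.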 As to conditions: S. cerevisiae cln2 rad14 strain, stronger effect = higher value. In outline:
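Growth inhibition, relative to vehicle-treated controls, is the read-out. The test organism is a yeast strain with defined genetic alterations, cln2 rad14.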

Assay [5] can be described thus: NCI Yeast Anticancer Drug Screen. Data for the bub3 strain (AID 167). As to conditions: S. cerevisiae bub3 mutant strain, stronger effect = higher value. The procedure, abridged: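 Compounds were applied to a genetically altered yeast strain carrying a cell-cycle control defect. Growth inhibition was scored against vehicle-treated controls.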
Assay [6] in a line: NCI Yeast Anticancer Drug Screen. Data for the mlh1 rad18 strain (AID 175). As to conditions: S. cerevisiae mlh1 rad18 strain growth inhibition, stronger effect = higher value. In outline:
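Cells of a genetically altered yeast strain, deficient in DNA damage repair, were treated with compound. Their growth was then compared with that of vehicle-treated cultures to give inhibition.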

[7] abbreviates: at 5.0 µM (retest, dose inferred, filed as 0.5).
Setting [8] is: at 50.0 µM (retest, dose inferred, filed as 5.0).

“And” between values parts separate entries of the source, which are not always exact repeats. Identical values can stand only once. This is part of a sample that, as a whole, favours compounds with a hit. Of some 79,000 tested, about 15% had one in any assay. Some structures have more than one record in an assay (separate samples or runs), and their calls can disagree. The source made the active and inactive calls. Rule as the data show it: active = growth inhibition above about 70%; inactive = the rest.

Our source for the growth inhibition values is PubChem BioAssay (NCI).

In the case of `CC(=O)Nc1ccc(/C=N/N=C(/N)N[N+](=O)[O-])cc1`, the growth inhibition in assay [1] (setting [7]) is -7% (inactive); in assay [1] (setting [8]), -1% (inactive); in assay [1] (at 50.0 µM) it was 61.5% (inactive); in assay [2] (setting [7]), -7% (inactive); in assay [2] (setting [8]), -2% (inactive); in assay [2] (at 50.0 µM), 63.8% (inactive). For the same molecule, the growth inhibition in assay [3] (setting [7]) was -5% (inactive); in assay [3] (setting [8]), -1% (inactive); in assay [3] (at 50.0 µM), 52.9% (inactive); in assay [4] (setting [7]), -1% (inactive); in assay [4] (setting [8]), 1% (inactive); in assay [4] (at 50.0 µM) it was 83.8% (active). Moreover, the growth inhibition in assay [5] (setting [7]) was -2% (inactive); in assay [5] (setting [8]), -6% (inactive); in assay [5] (at 50.0 µM), 71.5% (active); in assay [6] (setting [7]), 1% (inactive); in assay [6] (setting [8]) it was -9% (inactive); in assay [6] (at 50.0 µM), 81.3% (active).

In the case of `CCC1(C2=CCCCC2)C(=O)NC(=S)NC1=O`, the growth inhibition in assay [1] (setting [7]) was -101% (inactive); in assay [1] (setting [8]), 62% (inactive); in assay [1] (at 50.0 µM), 8.05% (inactive) and 60.1% (inactive); in assay [2] (setting [7]), -11% (inactive); in assay [2] (setting [8]), 76% (active); in assay [2] (at 50.0 µM), -3.9% (inactive) and 5.6% (inactive). Moreover, the growth inhibition in assay [3] (setting [7]) is 22% (inactive); in assay [3] (setting [8]), 77% (active); in assay [3] (at 50.0 µM), 0.6% (inactive) and 51.5% (inactive); in assay [4] (setting [7]), -14% (inactive); in assay [4] (setting [8]), 62% (inactive); in assay [4] (at 50.0 µM), -32.4% (inactive) and -0.6% (inactive). Also, the growth inhibition in assay [5] (setting [7]) is 4% (inactive); in assay [5] (setting [8]) it was 62% (inactive); in assay [5] (at 50.0 µM) it was 6.05% (inactive) and 34.2% (inactive); in assay [6] (setting [7]) it was 0% (inactive); in assay [6] (setting [8]), 79% (active); in assay [6] (at 50.0 µM), 25.5% (inactive) and 85% (active).

As to `CC(C)COP(=O)(O)OCC(C)C.[Al]`, the growth inhibition was -2% (inactive) in assay [1] (setting [7]); -11% (inactive) in assay [1] (setting [8]); 3.45% (inactive) in assay [1] (at 50.0 µM); -4% (inactive) in assay [2] (setting [7]); -9% (inactive) in assay [2] (setting [8]); 16.6% (inactive) in assay [2] (at 50.0 µM). The growth inhibition in assay [3] (setting [7]) is -5% (inactive); in assay [3] (setting [8]) it was -4% (inactive); in assay [3] (at 50.0 µM), 3.05% (inactive); in assay [4] (setting [7]), -1% (inactive); in assay [4] (setting [8]), 3% (inactive); in assay [4] (at 50.0 µM), -12.1% (inactive). For the same molecule, the growth inhibition in assay [5] (setting [7]) is 1% (inactive); in assay [5] (setting [8]), 31% (inactive); in assay [5] (at 50.0 µM), -0.75% (inactive); in assay [6] (setting [7]), -2% (inactive); in assay [6] (setting [8]), -10% (inactive); in assay [6] (at 50.0 µM), 18.2% (inactive).

Regarding `O=[N+]([O-])c1cc2c([N+](=O)[O-])cccc2o1`, the growth inhibition in assay [1] (setting [7]) is 15% (inactive); in assay [1] (setting [8]) it was 98% (active); in assay [1] (at 50.0 µM), 95.9% (active); in assay [2] (setting [7]), 8% (inactive); in assay [2] (setting [8]) it was 99% (active); in assay [2] (at 50.0 µM) it was 99.7% (active). In addition, the growth inhibition is 19% (inactive) in assay [3] (setting [7]); 99% (active) in assay [3] (setting [8]); 99.2% (active) in assay [3] (at 50.0 µM); 0% (inactive) in assay [4] (setting [7]); 99% (active) in assay [4] (setting [8]); 97.3% (active) in assay [4] (at 50.0 µM). Besides, the growth inhibition in assay [5] (setting [7]) was 7% (inactive); in assay [5] (setting [8]), 98% (active); in assay [5] (at 50.0 µM), 99.5% (active); in assay [6] (setting [7]) it was 74% (active); in assay [6] (setting [8]), 99% (active); in assay [6] (at 50.0 µM), 99.5% (active).

As to `CCOP(=O)(OCC)/C(C#N)=C/c1cccc(Cl)c1`, the growth inhibition in assay [1] (setting [7]) was 1% (inactive); in assay [1] (setting [8]) it was 94% (active); in assay [1] (at 50.0 µM), 90.5% (active); in assay [2] (setting [7]), -1% (inactive); in assay [2] (setting [8]), 96% (active); in assay [2] (at 50.0 µM), 91.8% (active). Moreover, the growth inhibition is 5% (inactive) in assay [3] (setting [7]); 94% (active) in assay [3] (setting [8]); 90.8% (active) in assay [3] (at 50.0 µM); 14% (inactive) in assay [4] (setting [7]); 94% (active) in assay [4] (setting [8]); 88.2% (active) in assay [4] (at 50.0 µM). For the same molecule, the growth inhibition in assay [5] (setting [7]) was -6% (inactive); in assay [5] (setting [8]) it was 96% (active); in assay [5] (at 50.0 µM), 89.8% (active); in assay [6] (setting [7]), 6% (inactive); in assay [6] (setting [8]), 96% (active); in assay [6] (at 50.0 µM) it was 89.3% (active).

For `COC(=O)C1=C(C)NC(=S)NC1c1ccc(N(CCCl)CCCl)cc1Cl` (stereo not drawn), the growth inhibition is 10% (inactive) in assay [1] (setting [7]); 94% (active) in assay [1] (setting [8]); 51.1% (inactive) in assay [1] (at 50.0 µM); -28% (inactive) in assay [2] (setting [7]); 96% (active) in assay [2] (setting [8]); 86.7% (active) in assay [2] (at 50.0 µM). The growth inhibition is 1% (inactive) in assay [3] (setting [7]); 95% (active) in assay [3] (setting [8]); 86.2% (active) in assay [3] (at 50.0 µM); -8% (inactive) in assay [4] (setting [7]); 92% (active) in assay [4] (setting [8]); 61.9% (inactive) in assay [4] (at 50.0 µM). In addition, the growth inhibition is 81% (active) in assay [5] (setting [7]); 97% (active) in assay [5] (setting [8]); 96.5% (active) in assay [5] (at 50.0 µM); 13% (inactive) in assay [6] (setting [7]); 94% (active) in assay [6] (setting [8]); 91.3% (active) in assay [6] (at 50.0 µM).
